The sample as a whole holds a higher share of hits than the screen did.
Pf Dd2 inh: inhibitors of Plasmodium falciparum Dd2 growth | Potency, µM (doses to about 28.9 µM), without a hit: at the highest dose activity, negative = inhibition, usual class: inhibitors | P. falciparum Dd2 growth, SYBR Green, 72 h | AID 1347417 | 120,000 tested, 4.3% active; active means well fitted inhibition curve with a large enough effect;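 further: plate controls were DMSO vehicle for no effect and reference drug for full effect; nearly all actives have a fitted effect of over 65% in size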
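Readout: SYBR Green fluorescence, 485 nm excitation, 535 nm emission, after ~16 h lysis at 37C. Before that, Dd2-infected red cells (2.5% hematocrit) grew 72 h with compound, 29 uM top final concentration.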
* marks the source's active call; other numbers are inactive results; i = inactive; [ ] = another dose, or the depositor's remark. Potency means the concentration at half of the fitted maximal effect.

SMILES	Pf Dd2 inh
COC(=O)CNC(=O)C1CCc2nnc(CNC(=O)Nc3cccnc3)n21 (stereo unspecified)	12%
O=C1c2ccccc2-c2onc3c(NCCO)cc(NC4CCCCC4)c1c23	8.9µM*
N[C@@H]1CC[C@H](C(=O)N2CCN(Cc3cccc(C(F)(F)F)c3)CC2)C1	-4%
COc1nccnc1NC1CCN(C(=O)c2cccc(C)c2)CC1	40%[5.79 µM]
CCOC(=O)N1CCc2c(sc3c2c(=O)n(Cc2ccccc2)c(=O)n3CC(=O)Nc2ccc(F)cc2)C1	-20%
Cc1cccc(CN2C(=O)c3ccccc3S(=O)(=O)c3ccc(C(=O)N4CCCC4)cc32)c1	i
Cc1ccc(O[C@H]2COCC[C@H]2NC(=O)CCc2nc3ccccc3[nH]2)cn1	-1%
COc1ccc(OC)c(CNC(=O)COc2ccc(NC(C)=O)cn2)c1	12%
CCCNC(=O)C(NC(=O)c1cccs1)C1CCN(C(=O)c2ccco2)CC1 (stereo unspecified)	-14%
CN(C)c1ccc(CN2CCCC3(CC(c4cccc(C(F)(F)F)c4)=NO3)C2)cc1 (stereo unspecified)	7%
COc1cccc(CN2CCc3nc(C(=O)Nc4cccnc4)oc3CC2)c1	-3%[44.1 µM]
O=C(/C=C/c1ccccc1)Nc1nc2n(n1)C(c1ccc(Cl)cc1)C=C(c1ccccc1)N2 (stereo unspecified)	11µM*
O=C1CCCN1CCCN1C(=O)[C@@H]2C[C@@H](O)CN2C2(CN(C3COC3)C2)C1=O	38%[44.1 µM]
COc1ccc(-c2cc(CC3(NCc4ccccc4)COC3)no2)cc1	i
CC1=C[C@@H](CN)[C@H](C(C)C)C[C@H]1Cc1nc2ccc(Cl)cc2[nH]1	11µM*
CCc1nc2c(c(-c3ccc(Cl)cc3)n1)CCN(Cc1ccc(F)cc1)CC2	-10%
Fc1ccccc1N1CCN(c2ncc3c(n2)CCN(Cc2ccc(Br)s2)C3)CC1	-9%
CC(=O)c1ccc(NC(=O)O[C@@H]2CO[C@H]3[C@@H]2OC[C@@H]3n2nnnc2SCc2ccco2)cc1	6.3µM*
COc1cc(-c2cc3c(nc2-c2ccccc2)nc(C(=O)NCCN(C)C)n3C)ccn1	i
CC(C)(C)c1ccc(C(=O)Nc2ccc(NC(=O)c3ccc(Cl)c(Cl)c3)cc2)cc1	11%
O=C(CC1COCCN1C(=O)CCn1ccccc1=O)N1CCCCCC1 (stereo unspecified)	-5%
Cc1ccc(-n2c(=O)c3ccc(C(=O)NCc4ccccc4Cl)cc3n(CC(N)=O)c2=O)cc1	23%
Cc1cnc(C(=O)N2[C@@H]3CC[C@H]2CC(NC(=O)c2ccc(F)cc2)C3)cn1 (stereo partly specified)	-7%
Cc1noc(C)c1S(=O)(=O)N(CC(=O)Nc1ccc(C(F)(F)F)cc1)c1ccc(C(C)C)cc1	11µM*
COc1ccc(-c2cc(N3CCC(NC(=O)Cc4ccc(Cl)cc4)CC3)n[nH]2)cc1	-13%
SMILES	Pf Dd2 inh
CN1CCN(c2ccc(-c3cc4c(ccn4C)c(C(=O)NCc4cccnc4)n3)cc2)CC1	6.3µM*
COc1ccc(C(=O)Nc2ccc([C@@H](O)[C@H]3COCC(=O)N3CC3CCCCC3)cc2)cc1	i
COc1ccc(NC(=O)N2CCCC(Cc3noc(-c4cccnc4)n3)C2)cc1 (stereo unspecified)	-25%
Cn1ncc(N2CCC(NC(=O)Cc3ccc(F)cc3)CC2)cc1=O	-11%
O=C(Nc1ccc2c(c1)CN(Cc1ccc(Cl)cc1)C(=O)CO2)c1ccccc1	-14%
O=C(NC1CCN(c2cc(-c3ccc(F)cc3)[nH]n2)C1)c1ccc(F)c(F)c1 (stereo unspecified)	-13%
Cc1cc(C(=O)N2CCN(c3cccc(Cl)c3)CC2)c2c(C)nn(-c3ccccc3Cl)c2n1	11µM*
CC(=O)c1ccc(NC(=O)N[C@H]2C[C@@](O)(C(=O)N[C@H](Cc3ccccc3)C(N)=O)C[C@@H](O)[C@@H]2O)cc1	21%
C[C@H]1[C@@H]2[C@@H](O)C([C@H](C)C(=O)NCc3ccco3)CC[C@@]2(C)CC[C@@H]1NC(=O)c1cncnc1 (stereo partly specified)	i
Cc1ccc(C(=O)N2CCN(C(=O)c3nnn4c3COC(c3ccc(Cl)cc3)C4)CC2)c(C)c1 (stereo unspecified)	-2%
COc1ccc(NC(=O)CCc2ccc3c(c2)CN(C(=O)NC(C)C)CCO3)cn1	-21%
COc1ccc(-c2nc3cnccn3c2NCCC(=O)O)cc1	-3%
COc1ccc(NC(=O)[C@@H]2C[C@H](c3cccc(C(F)(F)F)c3)N(Cc3cnn(C)c3)C2)cc1	i
Cc1ccn(CC(=O)N2CCC3(CCCN(CCCc4ccccc4)C3)C2)n1 (stereo unspecified)	-27%
CN(C)c1ccc(CN2Cc3[nH]cnc3C[C@H]2c2nc(-c3ccccc3)no2)cc1	-15%[44.1 µM]
N[C@@H]1CCN(Cc2ccccc2OCc2ccc(Cl)cc2)C[C@H]1O	4.5µM*
COCC(=O)N[C@@H]1CN(Cc2cnn(C)c2C)C[C@H]1CO	i
O=C(N[C@H]1CCN2C(=O)c3ccc(Cl)cc3NC(=O)[C@H]12)C1CCCC1	-25%[44.1 µM]
Cc1cc2c(c(=O)n(-c3ccccc3)c(=O)n2CC(=O)Nc2ccc(F)cc2)n1C	-16%
O=C(NCCN1CCCCC1)c1ccc(Cn2c(SCc3ccc(F)cc3)nc3cccnc32)cc1	7.1µM*
Clc1ccc(-c2cc3c(cn2)CN(Cc2ccncc2)CCN3)cc1	i
O=C(N1CCN(c2ncncn2)CC1)N(c1ccccc1)c1ccccc1	-6%
COCCOCC1(CNC(=O)c2cc(C)nn2C)C[C@@H](O)[C@@H](O)C1 (stereo partly specified)	-22%[44.1 µM]
O=C(NC[C@H]1Cn2c(-c3ccc(F)cc3)cnc2CO1)c1ccc(Cl)cc1	i
O=C(NCC1CC1)c1cccc(OC2CN(Cc3ccc(F)cc3Cl)C2)c1	11µM*
SMILES	Pf Dd2 inh
N#Cc1ccc(S(=O)(=O)N2C[C@@H](Oc3cccnc3)C[C@H]2C(N)=O)cc1	2%
COCc1nncn1C1CCN(S(=O)(=O)c2ccc(Cl)c(C)c2)CC1	-13%
COc1ccc(N2CCOC3CCN(Cc4cccc(Cl)c4)CC3C2=O)cc1 (stereo unspecified)	i
CC(C)CC(=O)NCC1Cn2cccc2C(=O)N1Cc1ccccc1 (stereo unspecified)	-2%
Cn1nc2c(c1NC(=O)Cn1nc3c(cc1=O)CCCCC3)CSC2	i
O=C(c1ccccc1OCC1CCCN(Cc2ccc(F)cc2Cl)C1)N1CCOCC1 (stereo unspecified)	i
O=C(NCc1ccco1)c1ccc(Cn2c(SCc3ccc(F)cc3)nc3cccnc32)cc1	i
Cc1ccc(N2C(=O)N(Cc3cc(=O)n4ccccc4n3)c3ccccc3S2(=O)=O)cc1Cl	10µM*
CCn1c(CN2CCN(C)CC2)nc2ccccc21	-23%
Cc1cc(C)cc(NS(=O)(=O)c2ccc3[nH]cc(C(=O)NCCc4ccccc4)c(=O)c3c2)c1	37%
COc1ccc(C(=O)N2CCC[C@H]2c2nc(-c3ccc(OC)c(OC)c3)no2)cc1F	-4%
COc1cc(F)ccc1-c1nc(-c2c(C)noc2C)cc2c1cc(C)n2C	-2%[44.1 µM]
Cn1c(CN2CCN(CCN3CCOCC3)CC2)nnc1C1CC(N)C1 (stereo unspecified)	-3%
CCOc1ccc(CCNC(=O)CCc2c(C)nc3c(c(C)nn3-c3ccccc3)c2C)cc1OCC	7.9µM*
CCn1cc(S(=O)(=O)N2CC(Oc3ccc(-c4nc(C)no4)cc3)C2)cn1	i[5.79 µM]
COCCOc1cc(-c2noc([C@@H]3CCCN3Cc3ccncc3)n2)ccn1	-6%[44.1 µM]
CCn1ccc(C(=O)N2CC(N(C3CCOCC3)S(C)(=O)=O)C2)n1	15%
CC1(C)[C@H](Cc2cc(COc3ccccc3)on2)C[C@@H]1NC(=O)COc1ccccc1	8.9µM*
Cc1ccc(CN2CCSc3ccc(C(=O)N4CCN(c5cccc(C)c5C)CC4)cc32)cc1	6.3µM*
Cc1ccc(SCCN(C)c2cc(C3CC(O)C3)nc(N)n2)cc1 (stereo unspecified)	5.6µM*

Bioassay records deposited in PubChem by National Center for Advancing Translational Sciences (NCATS).
